The values below come from PubChem BioAssay (Tox21).

Each structure is given as a SMILES string. Records with an inconclusive call do not appear. Where a call stands in place of a potency, no number is given. Some structures have more than one record in an assay (separate samples or runs), and their calls can disagree. Active and inactive are the calls of the source. The call rests on the fitted dose curve; in most records, active means well fitted curve in the direction sought with a large enough effect in the repeat runs; inconclusive means weak or mixed curves; inactive means no such curve, though single readings can be large; an effect the other way counts as inactive or inconclusive.
Potency means the concentration at half of the fitted maximal effect.

Chain of Nuclear receptor subfamily 1 group I member 3 (Homo sapiens) (Q14994 whole entry, looked up): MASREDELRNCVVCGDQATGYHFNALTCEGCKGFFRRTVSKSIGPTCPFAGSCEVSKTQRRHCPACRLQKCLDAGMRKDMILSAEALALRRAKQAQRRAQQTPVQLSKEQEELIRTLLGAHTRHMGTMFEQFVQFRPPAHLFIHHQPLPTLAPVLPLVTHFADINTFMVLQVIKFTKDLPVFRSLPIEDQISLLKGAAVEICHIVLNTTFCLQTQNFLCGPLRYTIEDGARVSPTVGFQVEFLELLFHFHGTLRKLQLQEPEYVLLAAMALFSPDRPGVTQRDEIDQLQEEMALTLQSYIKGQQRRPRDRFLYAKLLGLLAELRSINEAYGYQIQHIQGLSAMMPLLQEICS

Test system in one assay: not listed separately
As to the kind of experiment: qHTS assay to identify small molecule agonists of the constitutive androstane receptor (CAR) signaling pathway - cell viability counter screen (AID 1224836). Further: nearly all actives have a fitted effect of over 45% in size. Conditions: HepG2-CYP2B6-hCAR viability, CellTiter-Fluor, 23 h, PK11195 added to every well; series mostly up to 92.4 µM. The procedure, abridged: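 Multiplexed viability check: HepG2-CYP2B6-hCAR cells, 15-point compound dosing, 0.75 uM PK11195 final, 23 h at 37 C, CellTiter-Fluor fluorescence.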
`O=C(O)c1cc(O)c2c(c1)C(=O)c1cccc(O)c1C2=O`: the Potency entry is “inactive”.

`CCCCCCCCCOC(=O)c1ccc(O)cc1`: the Potency entry was “inactive”.

Turning to `N=C1N=C(N)c2cc3ccccc3cc21`, the Potency was 24.3 µM (active).

In the case of `CCCCCCCCS(=O)C(C)Cc1ccc2c(c1)OCO2` (centres undefined), the Potency result is “inactive”.

`CCCCN1C(=O)[C@@H]([C@H](O)C2CCCCC2)NC(=O)C12CCN(Cc1ccc(Oc3ccc(C(=O)O)cc3)cc1)CC2`: the Potency entry is “inactive”.

As for `O=c1cc(-c2ccc(O)cc2)oc2cc(O)cc(O)c12`, the Potency was 55.2 µM (active).

As for `CC(=O)S[C@@H]1CC2=CC(=O)CC[C@]2(C)[C@H]2CC[C@@]3(C)[C@@H](CC[C@@]34CCC(=O)O4)[C@H]12`, the Potency result is “inactive”.

Consider `CCCCCCCC[N+](CCCCCCCC)(CCCCCCCC)CCCCCCCC`, for which the Potency was 9.67 µM (active).

Take `O=C(Nc1cccc(Cl)c1)OCC#CCCl`: the Potency is 54.5 µM (active).

As to `CCC(CN)=C(c1ccccc1)c1ccccc1`, the Potency entry is “inactive”.

Turning to `CCCCCCCCCCCCCCCC(=O)OC[C@H](O)[C@H]1OC(=O)C(O)=C1O`, the Potency entry is “inactive”.

Consider `C[C@@H]1C[C@H]2[C@@H]3CCC4=CC(=O)C=C[C@]4(C)[C@@]3(Cl)[C@@H](O)C[C@]2(C)[C@@]1(OC(=O)c1ccco1)C(=O)CCl`, for which the Potency entry was “inactive”.

In the case of `O=[N+]([O-])c1cc([N+](=O)[O-])c2ccc(S(=O)(=O)O)cc2c1O`, the Potency was 27.1 µM (active).

`CN(C)c1ccc(SC#N)cc1`: the Potency entry was “inactive”.

Take `c1cc(C(c2ccc(OCC3CO3)cc2)c2ccc(OCC3CO3)cc2)ccc1OCC1CO1` (centres undefined): the Potency result was “inactive”.

As for `CCOc1nc2cccc(C(=O)OC(C)OC(=O)OC3CCCCC3)c2n1Cc1ccc(-c2ccccc2-c2nn[nH]n2)cc1` (centres undefined), the Potency result was “inactive”.

`CCCCN(CCCC)c1ccc(C(=O)c2ccccc2C(=O)O)c(O)c1`: the Potency result is “inactive”.

On to `CCCC/C=C/CCCCO`, for which the Potency result was “inactive”.

As for `Cc1nc(-c2ccc3c(c2)CCN(CCC2CCC(NC(=O)/C=C/c4ccc(F)cc4)CC2)CC3)no1` (centres undefined), the Potency entry was “inactive”.

Take `CC[C@H](c1ccc(O)cc1)[C@@H](CC)c1ccc(O)cc1`: the Potency result is “inactive”.

Turning to `CSc1ccc2c(c1)C(N1CCN(C)CC1)Cc1ccccc1S2` (centres undefined), the Potency result was “inactive”.

For the compound `CNC(=O)c1ccccc1`, the Potency result is “inactive”.

For `O=c1c(-c2ccccc2)c1-c1ccccc1`, the Potency entry is “inactive”.

Test system in a further assay: not listed separately
The assay can be described thus: qHTS assay to identify small molecule antagonists of the constitutive androstane receptor (CAR) signaling pathway - cell viability counter screen (AID 1224837). Further: nearly all actives have a fitted effect of over 45% in size. Conditions: HepG2-CYP2B6-hCAR viability, CellTiter-Fluor, 23 h, co-treated with 50 nM CITCO; series mostly up to 92.4 µM. The essentials: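 Cells are seeded, rested 4 hr at 37 C/5% CO2, dosed with compound (15-point series) and 50 nM CITCO, incubated a further 23 hr, and then CellTiter-Fluor reagent is added before fluorescence is read. The line is HepG2 with stable hCAR and CYP2B6-2.2kb.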
On the technique in general: Quantitative high-throughput screening tests each substance at several concentrations.
Turning to `CCCCCCCCS(=O)C(C)Cc1ccc2c(c1)OCO2` (centres undefined), the Potency result was “inactive”.

`CNCc1cc(F)ccc1Oc1ccc(Cl)c(Cl)c1`: the Potency was 61.1 µM (active).

With `CC(=O)S[C@@H]1CC2=CC(=O)CC[C@]2(C)[C@H]2CC[C@@]3(C)[C@@H](CC[C@@]34CCC(=O)O4)[C@H]12`, the Potency result is “inactive”.

Take `CCCCCCCC[N+](CCCCCCCC)(CCCCCCCC)CCCCCCCC`: the Potency is 9.67 µM (active).

Take `O=C(Nc1cccc(Cl)c1)OCC#CCCl`: the Potency was 38.6 µM (active).

Take `CCC(CN)=C(c1ccccc1)c1ccccc1`: the Potency entry was “inactive”.

Take `CCCCCCCCCCCCCCCC(=O)OC[C@H](O)[C@H]1OC(=O)C(O)=C1O`: the Potency result is “inactive”.

Consider `C[C@@H]1C[C@H]2[C@@H]3CCC4=CC(=O)C=C[C@]4(C)[C@@]3(Cl)[C@@H](O)C[C@]2(C)[C@@]1(OC(=O)c1ccco1)C(=O)CCl`, for which the Potency entry was “inactive”.

With `O=[N+]([O-])c1cc([N+](=O)[O-])c2ccc(S(=O)(=O)O)cc2c1O`, the Potency is 24.2 µM (active).

Take `c1cc(C(c2ccc(OCC3CO3)cc2)c2ccc(OCC3CO3)cc2)ccc1OCC1CO1` (centres undefined): the Potency result was “inactive”.

Regarding `CCOc1nc2cccc(C(=O)OC(C)OC(=O)OC3CCCCC3)c2n1Cc1ccc(-c2ccccc2-c2nn[nH]n2)cc1` (centres undefined), the Potency result is “inactive”.

For the compound `CCCCN(CCCC)c1ccc(C(=O)c2ccccc2C(=O)O)c(O)c1`, the Potency result was “inactive”.

On to `CCCC/C=C/CCCCO`, for which the Potency result was “inactive”.

For `CCN(Cc1cccnc1)C(=O)c1cccc(Cl)c1[C@]1(C)C(=O)N(Cc2ccc(OC)cc2OC)c2ccc(Cl)cc21`, the Potency result was “inactive”.

Take `Cc1nc(-c2ccc3c(c2)CCN(CCC2CCC(NC(=O)/C=C/c4ccc(F)cc4)CC2)CC3)no1` (centres undefined): the Potency entry was “inactive”.

`CC[C@H](c1ccc(O)cc1)[C@@H](CC)c1ccc(O)cc1`: the Potency result is “inactive”.

Take `CNC(=O)c1ccccc1`: the Potency result is “inactive”.

Regarding `O=c1c(-c2ccccc2)c1-c1ccccc1`, the Potency result was “inactive”.

A further assay has as its target Nuclear receptor subfamily 1 group I member 3 (Homo sapiens) (UniProt Q14994). As to the kind of experiment: qHTS assay to identify small molecule antagonists of the constitutive androstane receptor (CAR) signaling pathway (AID 1224838).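 Further: HepG2 cells stably expressing hCAR with CYP2B6 luciferase reporter stimulated by CITCO; nearly all actives have a fitted effect of over 40% in size.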 Particulars: HepG2-CYP2B6-hCAR luciferase, CITCO-stimulated, 24 h; series mostly up to 92.4 µM. The procedure, abridged:
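Luminescence from a CYP2B6-2.2kb promoter reporter in hCAR-expressing HepG2 cells reflects CAR signaling. Cells received compounds at 15 concentrations and 50 nM CITCO (final), then incubated 24 h at 37 C/5% CO2.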
Take `O=C(Oc1cccc2cccnc12)c1ccccc1`: the Potency is 0.001 µM (active).

Consider `O=C(Nc1cccc(C(F)(F)F)c1)c1cc(Br)cc(Br)c1O`, for which the Potency was 15.4 µM (active).

As for `O=C(O)c1cc(O)c2c(c1)C(=O)c1cccc(O)c1C2=O`, the Potency entry is “inactive”.

For `Oc1ccc(Cl)cc1Sc1cc(Cl)ccc1O`, the Potency is 68.5 µM (active).

Take `CCCCCCCCCOC(=O)c1ccc(O)cc1`: the Potency result is “inactive”.

Turning to `CCCCCCCCS(=O)C(C)Cc1ccc2c(c1)OCO2` (centres undefined), the Potency result was “inactive”.

On to `CCCCN1C(=O)[C@@H]([C@H](O)C2CCCCC2)NC(=O)C12CCN(Cc1ccc(Oc3ccc(C(=O)O)cc3)cc1)CC2`, for which the Potency entry was “inactive”.

Regarding `O=c1cc(-c2ccc(O)cc2)oc2cc(O)cc(O)c12`, the Potency result was “inactive”.

On to `CCCCCCCC[N+](CCCCCCCC)(CCCCCCCC)CCCCCCCC`, for which the Potency is 21.6 µM (active).

In the case of `Nc1ccc2c3c(cccc13)-c1ccccc1-2`, the Potency entry was “inactive”.

Take `CCCCCCCCCCCCCCCC(=O)OC[C@H](O)[C@H]1OC(=O)C(O)=C1O`: the Potency entry is “inactive”.

With `CCOc1nc2cccc(C(=O)OC(C)OC(=O)OC3CCCCC3)c2n1Cc1ccc(-c2ccccc2-c2nn[nH]n2)cc1` (centres undefined), the Potency entry was “inactive”.

`CCN(Cc1cccnc1)C(=O)c1cccc(Cl)c1[C@]1(C)C(=O)N(Cc2ccc(OC)cc2OC)c2ccc(Cl)cc21`: the Potency entry is “inactive”.

As for `Nc1ccc2cc(S(=O)(=O)O)cc(O)c2c1N=Nc1ccccc1C(F)(F)F`, the Potency entry was “inactive”.

As for `NC(=NCCCCCCN=C(N)/N=C(\N)Nc1ccc(Cl)cc1)/N=C(\N)Nc1ccc(Cl)cc1`, the Potency is 60.8 µM (active) and inactive.

In the case of `Cc1nc(-c2ccc3c(c2)CCN(CCC2CCC(NC(=O)/C=C/c4ccc(F)cc4)CC2)CC3)no1` (centres undefined), the Potency entry was “inactive”.

For the compound `C/C=C1/C(=O)C[C@H]2[C@@H]3CCC4=CC(=O)CC[C@]4(C)[C@H]3CC[C@]12C`, the Potency result was “inactive”.

Take `CSc1ccc2c(c1)C(N1CCN(C)CC1)Cc1ccccc1S2` (centres undefined): the Potency entry was “inactive”.
